# Bioassay records from PubChem BioAssay.
# This is a sample that favours compounds with a hit; in the whole collection about 2.4% have one here.
# POLH inh – inhibitors of human DNA polymerase eta | Q9Y253 | recombinant Pol eta, fluorescent DNA replication assay | Potency, µM (titrated, usually from 114 µM), for inactives: at the highest dose activity change, negative = inhibition, hits mostly inhibitors | 1.2% of 390,000 active | AID 588591; note: % is set by controls: 0 for no effect and ±100 for the full control effect
#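 Fluorescent replication assay: 50 nM final substrate added after a 15 min room-temperature compound preincubation with 10 nM enzyme. Signal taken at 0 min and again at 10 min.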
# WRN helicase inh-1 – WRN helicase (human) inhibition. WRN helicase unwinding, fluorescent forked duplex, kinetic. 0.46% of 360,000 active. Potency, µM (doses to about 114 µM), inactives show top-dose activity change, negative = inhibition, usual class: inhibitors. Q14191; note: % is set by controls: 0 for no effect and ±100 for the full control effect; nearly all actives have a fitted effect of over 55% in size
#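 Fluorescence dequenching readout, ex 525 nm/em 598 nm, kinetic mode: forked duplex DNA (100 nM final) with adjacent fluorophore and quencher unwound by WRN (20 nM final) with 2 mM ATP. Compound preincubation 15 min, room temperature.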
# FEN1 inhibitor – human FEN1 inhibition; 0.35% of 390,000 active; P39748; Potency, µM (doses to about 114 µM), without a hit: at the top dose activity change, negative = inhibition, usual class: inhibitors; Recombinant FEN1 flap cleavage, fluorescence, 15 min; AID 588795; note: % is set by controls: 0 for no effect and ±100 for the full control effect; nearly all actives have a fitted effect of over 65% in size
#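 Concentration–response screening of FEN1 (10 nM): 15 min compound preincubation at room temperature, reaction started with 50 nM substrate and read at 0 and 15 min. Corrected, normalized data were fitted by a four-parameter Hill equation.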
# POLB inh – blocks human DNA polymerase beta activity | P06746 | Pol beta primer extension/strand displacement, fluorescence kinetic | Potency, µM (top dose mostly 114 µM), without a hit: at the highest dose activity change, negative = inhibition, hits mostly inhibitors | 1.3% of 340,000 active | AID 485314; note: % is set by controls: 0 for no effect and ±100 for the full control effect
#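 Homogeneous kinetic assay of primer extension and strand displacement by 10 nM Pol beta, preincubated 15 min at room temperature with compound before 50 nM substrate (final) was added. Read at 0 and 10 min; four-parameter Hill fit.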
# POLI inh – inhibitors of human DNA polymerase iota | Pol iota fluorescent replication assay, 10 min | Q9UNA4 | 1% of 390,000 active | Potency, µM (top dose mostly 115 µM), inactives show at the highest dose activity, negative = inhibition, hits mostly inhibitors
# Target sequence (Q9UNA4 whole entry, looked up): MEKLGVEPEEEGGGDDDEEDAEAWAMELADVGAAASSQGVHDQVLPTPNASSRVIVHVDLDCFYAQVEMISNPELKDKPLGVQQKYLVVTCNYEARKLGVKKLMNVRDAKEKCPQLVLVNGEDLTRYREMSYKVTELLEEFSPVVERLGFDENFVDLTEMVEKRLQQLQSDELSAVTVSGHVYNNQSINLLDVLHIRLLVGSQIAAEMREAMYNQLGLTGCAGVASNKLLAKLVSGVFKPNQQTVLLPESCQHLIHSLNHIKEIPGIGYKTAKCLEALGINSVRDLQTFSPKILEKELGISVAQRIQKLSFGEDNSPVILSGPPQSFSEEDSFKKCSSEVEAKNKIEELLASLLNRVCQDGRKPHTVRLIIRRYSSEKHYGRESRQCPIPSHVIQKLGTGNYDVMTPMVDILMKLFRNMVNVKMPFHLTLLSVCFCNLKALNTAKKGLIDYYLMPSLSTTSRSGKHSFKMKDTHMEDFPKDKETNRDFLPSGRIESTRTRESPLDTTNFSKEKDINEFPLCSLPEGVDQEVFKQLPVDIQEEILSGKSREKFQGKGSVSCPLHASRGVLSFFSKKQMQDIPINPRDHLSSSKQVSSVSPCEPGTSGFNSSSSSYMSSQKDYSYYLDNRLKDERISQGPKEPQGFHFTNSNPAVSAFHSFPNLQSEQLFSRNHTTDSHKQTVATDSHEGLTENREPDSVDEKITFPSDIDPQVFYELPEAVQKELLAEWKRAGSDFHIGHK
#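 Fluorescent replication assay read twice, at 0 min and 10 min after adding 50 nM (final) substrate. Enzyme (10 nM) and compounds were first incubated 15 min at room temperature; enzyme-free buffer wells were negative controls.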
# POLK inh – blocks human DNA polymerase kappa activity | Q9UBT6 | purified Pol kappa, fluorescent DNA synthesis assay, 10 min | Potency, µM (top dose mostly 107 µM), for inactives: at the top dose activity, negative = inhibition, most hits filed as inhibitors | 0.53% of 400,000 active | AID 588579; note: % is set by controls: 0 for no effect and ±100 for the full control effect
#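 Inhibition of 10 nM Pol kappa is measured by a fluorescent read-out at 0 and 10 min following addition of 50 nM substrate (final), with a 15-min room-temperature compound preincubation.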
# WRN helicase inh-2 – confirmation of human WRN helicase inhibitors. Potency, µM (highest dose often 57.1 µM), for the others: at the highest dose activity, negative = inhibition, actives largely listed as inhibitors. WRN helicase DNA unwinding, fluorescence kinetic. shares compounds with WRN helicase inh-1. AID 720497. 63% of 610 active; note: nearly all actives have a fitted effect of over 65% in size
# TO displacement – binds DNA, flagged in WRN inhibitor counterscreen; Potency, µM (top dose mostly 57.1 µM), inactives show at the top dose activity change, negative = inhibition, most hits filed as inhibitors; thiazole orange DNA binding displacement, fluorescence; shares compounds with WRN helicase inh-1; 10% of 610 active; AID 720499;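 note: drop in dye fluorescence marks compound binding to DNA; % is set by controls: 0 for no effect and ±100 for the full control effect; nearly all actives have a fitted effect of over 60% in size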
# BLM counter – blocks human BLM helicase in WRN counterscreen; shares compounds with WRN helicase inh-1; Recombinant BLM helicase DNA unwinding, red fluorescence; Potency, µM (top dose mostly 57.1 µM), inactives show top-dose activity change, negative = inhibition, hits mostly inhibitors; 60% of 610 active; AID 720503; note: nearly all actives have a fitted effect of over 60% in size
# Numbers without * were called inactive; ? = inconclusive; . = no result shown; [ ] = dose if it differs, or a comment. Calls come from the whole dose curve; as a rule, active = well fitted curve in the direction sought with a large enough effect; inconclusive = small, poorly fitted or top-dose-only effect, or another doubt; inactive = no such curve, though single readings can be large; an effect the other way counts as inactive or inconclusive. Potency is the fitted concentration of half-maximal effect.
SMILES,POLH inh,WRN helicase inh-1,FEN1 inhibitor,POLB inh,POLI inh,POLK inh,WRN helicase inh-2,TO displacement,BLM counter
O=c1cc(-c2ccccc2O)oc2ccc3ccccc3c12,.,.,.,.,.,-6%[19.4 µM],.,.,.
CC1=C(C)CS(=O)N(S(=O)(=O)c2ccccc2)C1 (centres undefined),-9%,40µM*,?,7%,?,-11%,-13%,-5%,-17%
COc1ccc(-n2c(O)c(/C=N/NS(=O)(=O)c3ccc(C)c([N+](=O)[O-])c3)c3ccccc3c2=O)cc1OC,-16%,?,-10%,-27%,?,-19%,19µM*,295%,22µM*
COc1cccc2c(=O)c3c([nH]c12)OC(C)(C)C3,-9%,4%,1%,.,24%,0%,.,.,.
Cc1cccc(Oc2nc3c(c(=O)n(C)c(=O)n3C)n2C)c1C,-12%,.,-3%,1%,37%,9%,.,.,.
N=C(N)c1ccc(N=Nc2c(O)ccc3c2[nH]c2ccccc23)cc1,40µM*,11µM*,28µM*,.,-10%,79µM*,8.6µM*,24µM*,19µM*
CCc1ccc(S(=O)(=O)NCc2cccn2Cc2cccc(C)c2)cc1,-17%,.,-26%,?,-9%,-7%[60.1 µM],.,.,.
COc1cccc(C(c2c(C)[nH]n(-c3ccccc3)c2=O)c2c(C)[nH]n(-c3ccccc3)c2=O)c1OC,-6%,?,-24%,-26%,1.3µM*,-28%,-11%,-10%,-11%
Nc1c(S(=O)(=O)O)cc(NC(=O)c2ccccc2)c2c1C(=O)c1ccccc1C2=O,18µM*,28µM*,?,22µM*,?,-9%,12µM*,11µM*,19µM*
CNc1ccc(/C=C2\C=Cc3ccccc32)cc1I,.,.,-4%,.,-7%,-10%,.,.,.
N#Cc1ncc(Cc2ccccc2)nc1C#N,40µM*,1.7µM*,8%,7%,33%,-13%,-10%,-7%,-19%
COc1cc(-c2cnc3c(NC=O)cc(-c4cccc(NC(C)=O)c4)cn23)cc(OC)c1OC,.,25µM*,.,.,.,.,9.6µM*,8%,15µM*
COC(=O)c1c(NC(=O)CCCOc2ccc(C)cc2)sc2c1C(C(=O)OC)CC2 (centres undefined),-8%,.,79µM*,-25%,?,?,-23%,24µM*,?
CCc1ccc(NC(=O)CN2C(=O)c3ccccc3Sc3ccc(C(=O)N4CCCC4)cc32)cc1,-22%,.,-12%,?,?,-13%[60.1 µM],.,.,.
Cc1cccc(NC(=O)CNCC(=O)Nc2cccc(C)c2C)c1C,-5%,5%,7%,41%,53%,18%,.,.,.
CC1(C)OC(=O)C(=Cc2ccc(-c3ccc(S(N)(=O)=O)cc3)o2)C(=O)O1,50µM*,?,-18%,4%,?,?,?,-10%,?
Cc1cccc(C(C)C)c1NC(=O)c1ccc2c(c1)CCCN2S(C)(=O)=O,-16%,.,12%,38%,19%,2%,.,.,.
Cc1ccc(NC(=O)Cn2c(=O)n(Cc3ccc(F)cc3)c(=O)c3cccnc32)cc1C,-25%,.,-5%,-25%,?,-10%,.,.,.
Cc1nn(CCc2nc(-c3ccco3)cs2)c2[nH]c(=O)cc(C(F)(F)F)c12,32µM*,35µM*,?,22µM*,13µM*,35µM*,?,-14%,22µM*
CCS(=O)(=O)n1nc(-c2ccco2)nc1NCc1ccc(C(C)C)cc1,-21%,.,-1%,-13%,1%,-15%,.,.,.
Cc1ccc(NN2C(=O)C=C(c3ccccc3)C2=O)cc1,-6%,?,-23%,3%,?,-4%,-20%,-6%,-22%
Oc1ccc(O)c(Cc2nc3ccccc3[nH]2)c1,2%,89µM*,-21%,0%,-10%,-19%,22µM*,?,6.8µM*
COc1ccc(-c2csc3nc(-c4ccc(C)cc4)oc(=O)c23)cc1OC,?,?,-4%,?,?,4%,12µM*,85%,1.9µM*
COc1cc(/C=C2\SC(=N)N(c3ccc(F)cc3)C2=O)ccc1O,-20%,-15%,-3%,?,-14%,-8%,.,.,.
Cc1nn(-c2ccccc2)c2nc(=O)n(-c3ccccc3)cc12,-4%,?,-4%,30%,?,-9%,-17%,0%,-13%
SMILES,POLH inh,WRN helicase inh-1,FEN1 inhibitor,POLB inh,POLI inh,POLK inh,WRN helicase inh-2,TO displacement,BLM counter
CCOc1cccc(CNc2ccc(O)cc2)c1OCc1ccc(Cl)cc1Cl,?,?,-11%,-1%,3.2µM*,-18%,-29%,-27%,?
O=C(O)COc1ccccc1/C=N/NC(=O)c1cc(-c2ccc(Cl)cc2)nc2ccccc12,?,?,?,-6%,-18%,-1%,?,?,27µM*
COC(=O)c1c(NC(=O)CCCOc2cccc(C)c2)sc2c1C(C(=O)OC)CC2 (centres undefined),-9%,.,71µM*,0%,?,-23%,-14%,-23%,?
Cc1ccc(N(Cc2cccs2)C(=O)Nc2cccc(Cl)c2)cc1,-2%,.,-14%,?,11%,-25%,.,.,.
CCc1cc(=O)oc2cc(C)c(CN3CCCCC3)c(O)c12,14µM*,25µM*,50µM*,8.9µM*,7.9µM*,18µM*,?,-21%,?
CCOC(=O)c1ccccc1NC(=O)CSc1nc2ncccc2o1,-11%,.,1%,5%,22%,-3%,.,.,.
CCN(CC)c1ccc(N=C2C=CC(=O)C=C2NC(C)=O)cc1,-5%,18µM*,?,.,45µM*,?,-13%,-11%,-23%
CCN1/C(=C\C(=S)Nc2ccccc2)Sc2ccccc21,-25%,-14%,-5%,-3%,122%,-20%,.,.,.
COC(=O)C1[C@H]2SC(C)(C)C(C(=O)OC)N2C(=O)N1Cc1ccccc1 (some centres undefined),.,.,-1%,.,6%,-11%,.,.,.
C[n+]1cccc(C2C(C#N)=C(N)Oc3c2ccc2ccccc32)c1 (centres undefined),-14%,28%,-24%,7%,109%,-23%,.,.,.
CC(=O)Nc1nnc(SCc2cc(=O)c(OC(=O)c3ccccc3)co2)s1,-8%,-1%,7%,18%,-14%,-19%,.,.,.
